The term Inhibition denotes the share of the control response that was lost under treatment. Read a low Inhibition as little suppression.

The first experiment relates to Plasmodium falciparum. As to the kind of experiment: GSK_TCMDC: Inhibition of Plasmodium falciparum Dd2 in whole red blood cells, using parasite LDH activity as an index of growth. Test compounds present at 2uM. In kind it is functional.
Consider `CCNc1cc(C)nc(Nc2ccc(NC(=O)c3ccco3)cc2)n1`, for which the Inhibition was found to be 32%.
On the same count and under the same terms, in the case of `Cl.O=c1cc(NCCCNCc2cc3c(Cl)cc(Cl)cc3[nH]2)[nH]c2ccccc12` it was 0%; in that of `CS(=O)(=O)Cc1ccc(Nc2nccc(N3CCCc4cc(NC(=O)Nc5cccc(C(F)(F)F)c5)ccc43)n2)cc1`, 99%.
As to `COc1ccc(C(=O)CCC(=O)N(Cc2ccc(-c3ccc(CNCCc4ccccc4)cn3)cc2)C(C)CN(C)C)cc1F.O=C(O)C(F)(F)F` (stereo not given), the Inhibition was determined as 57%.
For `CCCCN1CCN(CCCCNc2c3ccccc3nc3ccccc23)CC1.Cl`, the Inhibition is recorded as 5%.
On the same count and under the same terms, the result for `CCCCC(=O)N(CCOC)Cc1ccc(-c2ccc(CNCCC)cn2)cc1.O=C(O)C(F)(F)F` reads 68%.
In the case of `COc1ccc(Cl)cc1NC(=O)C(C)Nc1ccc(-c2ccccc2)cc1` (stereo not given), the Inhibition is given as 89%.
The same measure, in the same setting: in the case of `Cl.Clc1ccc2c(N3CCN(CCN4CCN(c5ccnc6cc(Cl)ccc56)CC4)CC3)ccnc2c1` it was 100%.
Same read-out and setting: in the case of `COc1ccc2nccc([C@@H](O)CN3CCC(NC(=O)c4ccc5cc[nH]c5c4)CC3)c2c1.CS(=O)(=O)O` it was 23%; in that of `Cc1cccc(NC(=O)Nc2ccc(I)c(OCCN(C)C)c2)c1C`, 17%.
Still for that read-out and setting: the result for `COc1ccc(C(F)(F)F)cc1N1CCN(CCCCNC(=O)c2ccc(NC(=O)c3ccc(Cl)cc3)cc2)CC1` reads 1%; that for `O=C(Nc1ccccc1Br)c1cn(-c2ccccc2)nc1-c1cccc([N+](=O)[O-])c1`, 36%.
With `COc1cccc2cc(C(=O)N[C@@H](CC(C)C)C(=O)N[C@H](C=NN3CCCC3=O)Cc3ccccc3)oc12`, the Inhibition is listed as 80%.
The same measure, in the same setting: the result for `O=c1cc(NCCCNCc2cccc(C(F)(F)F)c2Cl)[nH]c2ccccc12` reads 24%.
Still for that read-out and setting: in the case of `CN(C)CCNC(=O)[C@H](Cc1ccccc1)NC(=O)c1ccc(O)c(-c2ccc(Cl)c(Cl)c2)c1` it was 0%; in that of `COc1cc(C=NNc2ccnc3cc(Cl)ccc23)ccc1O`, 100%.
`Cc1[nH]c(C)c(-c2ccc(OCc3ccc(F)cc3)cc2)c(=O)c1Cl` registered an Inhibition of 96%.
`CCn1c(-c2nonc2N)nc2c(-c3cccc(NC(=O)NC45CC6CC(CC(C6)C4)C5)c3)ncc(OCCCN)c21.O=C(O)C(F)(F)F` displayed an Inhibition of 63%.
Regarding `CC(COc1ccc2c(c1)OC(C)(C)CC2c1ccccc1)NCC(O)c1cccc(Cl)c1.Cl` (stereo not given), the Inhibition is on record as 96%.
Still for that read-out and setting: the result for `CCC(C)(C)c1ccc(OCC(O)CN2CCCCC2)c(C(C)(C)CC)c1` (stereo not given) reads 26%; that for `COc1ccc2c(=NN=Cc3cccc(C)n3)cc(-c3ccccc3)[nH]c2c1`, 25%; that for `N#Cc1cnc(Nc2ccc(Oc3ccccc3)cc2)nc1Nc1cccc(S(N)(=O)=O)c1`, 86%.
With `C[C@H](Nc1nc(C(Oc2ccccc2)c2ccccc2)nc2[nH]ncc12)c1ccccc1` (stereo not given in full), the Inhibition was found to be 56%.
Turning to `Cl.Nc1c2c(nc3ccc(NC(=O)CCCCCc4ccccc4)cc13)CCCC2`, the Inhibition is on record as 36%.
The same measure, in the same setting: the result for `CCCNC(=O)C1CCN(C(c2ccc(Cl)cc2)c2ccc(Cl)cc2)CC1` reads 96%; that for `O=C(Nc1ccc(C(=O)N2CCN(CCN3CCN(c4cccc(C(F)(F)F)c4)CC3)CC2)cc1)c1cc(Cl)cc(Cl)c1`, 19%; that for `Cl.N#Cc1ccc2c(c1)CN(CCC1CCC(NC(=O)c3cc4ccccc4cc3N)CC1)CC2` (stereo not given), 52%.
The compound `Nc1cccc(CNCc2cccc(-c3cccc(-c4nc5cc(C(F)(F)F)ccc5[nH]4)c3)c2)c1.O=C(O)C(F)(F)F` displayed an Inhibition of 96%.
The same measure, in the same setting: in the case of `O=C(O)C(F)(F)F.c1cc(-c2ccc(CNC3CCOCC3)cc2)cc(-c2nc3ccccc3[nH]2)c1` it was 100%.
Same read-out and setting: the result for `O=C(/C=C/c1ccc(Cl)c(Cl)c1)NCCCCCN1CCC(NC(=O)Nc2cc(F)cc(F)c2)CC1` reads 6%.
Still for that read-out and setting: the result for `CCCC(CCC)n1ccc2c3c(N)nc(N)nc3ccc21.Cl` reads 97%; that for `O=C(/C=C/c1ccc(Cl)c(Cl)c1)NCCCCCN1CCCN(C(=S)Nc2ccc(Cl)cc2)CC1`, 10%; that for `COc1cc(F)c2nccc([C@@H](O)CN3CCC(NCc4ccc5c(n4)NC(=O)CS5)CC3)c2c1`, 25%.
On to `CC(=O)Nc1ccc(OCCN(Cc2ccccc2C(F)(F)F)c2ccc(C#N)c(C(F)(F)F)c2)cc1`, for which the Inhibition is 81%.
Still for that read-out and setting: in the case of `COc1ccc2nccc(NC(=O)N3CCC(NCc4cc5ccccc5[nH]4)CC3)c2n1.O=C(O)C(=O)O` it was 29%.
On the same count and under the same terms, the result for `Cc1ccc2ncc(Cl)c(CCN3CCC(NCc4ccc5c(n4)NC(=O)CS5)CC3)c2n1.Cl` reads 12%; that for `CCCCc1cc(NCC)nc(Nc2cccc(OC)c2)n1`, 69%.
As to `CCS(=O)(=O)c1ccc(OC)c(Nc2nccc(-c3c(-c4cccc(NC(=O)c5c(F)cccc5F)c4)nn4ncccc34)n2)c1`, the Inhibition worked out at 88%.
Same read-out and setting: in the case of `Br.NCC(=O)NC12CC3CC(CC(C3)C1)C2` it was 0%; in that of `CCC[C@@H](C(=O)NCCc1cccc(OC)c1)N1C(=O)c2c(ccc(OC)c2OC)C1C(=O)Nc1c(C)cccc1C` (stereo not given in full), 32%.

The next experiment relates to HepG2. As to the kind of experiment: GSK_TCMDC: Percent inhibition of human HepG2 cell line. Test compounds present at 10uM. In kind it is functional.
The compound `CCNc1cc(C)nc(Nc2ccc(NC(=O)c3ccco3)cc2)n1` gave an Inhibition of 24%.
Same read-out and setting: in the case of `Cl.O=c1cc(NCCCNCc2cc3c(Cl)cc(Cl)cc3[nH]2)[nH]c2ccccc12` it was 0%; in that of `CS(=O)(=O)Cc1ccc(Nc2nccc(N3CCCc4cc(NC(=O)Nc5cccc(C(F)(F)F)c5)ccc43)n2)cc1`, 46%.
On the same count and under the same terms, in the case of `COc1ccc(C(=O)CCC(=O)N(Cc2ccc(-c3ccc(CNCCc4ccccc4)cn3)cc2)C(C)CN(C)C)cc1F.O=C(O)C(F)(F)F` (stereo not given) it was 20%; in that of `CCCCN1CCN(CCCCNc2c3ccccc3nc3ccccc23)CC1.Cl`, 27%; in that of `CCCCC(=O)N(CCOC)Cc1ccc(-c2ccc(CNCCC)cn2)cc1.O=C(O)C(F)(F)F`, 30%.
With `COc1ccc(Cl)cc1NC(=O)C(C)Nc1ccc(-c2ccccc2)cc1` (stereo not given), the Inhibition is 0%.
On the same count and under the same terms, the result for `Cl.Clc1ccc2c(N3CCN(CCN4CCN(c5ccnc6cc(Cl)ccc56)CC4)CC3)ccnc2c1` reads 10%; that for `COc1ccc2nccc([C@@H](O)CN3CCC(NC(=O)c4ccc5cc[nH]c5c4)CC3)c2c1.CS(=O)(=O)O`, 21%; that for `Cc1cccc(NC(=O)Nc2ccc(I)c(OCCN(C)C)c2)c1C`, 13%.
`COc1ccc(C(F)(F)F)cc1N1CCN(CCCCNC(=O)c2ccc(NC(=O)c3ccc(Cl)cc3)cc2)CC1` returned an Inhibition of 12%.
As for `O=C(Nc1ccccc1Br)c1cn(-c2ccccc2)nc1-c1cccc([N+](=O)[O-])c1`, the Inhibition worked out at 7%.
The same measure, in the same setting: in the case of `COc1cccc2cc(C(=O)N[C@@H](CC(C)C)C(=O)N[C@H](C=NN3CCCC3=O)Cc3ccccc3)oc12` it was 5%.
The same measure, in the same setting: the result for `O=c1cc(NCCCNCc2cccc(C(F)(F)F)c2Cl)[nH]c2ccccc12` reads 0%; that for `CN(C)CCNC(=O)[C@H](Cc1ccccc1)NC(=O)c1ccc(O)c(-c2ccc(Cl)c(Cl)c2)c1`, 0%.
On the same count and under the same terms, in the case of `COc1cc(C=NNc2ccnc3cc(Cl)ccc23)ccc1O` it was 15%.
Regarding `Cc1[nH]c(C)c(-c2ccc(OCc3ccc(F)cc3)cc2)c(=O)c1Cl`, the Inhibition is given as 0%.
Still for that read-out and setting: the result for `CCn1c(-c2nonc2N)nc2c(-c3cccc(NC(=O)NC45CC6CC(CC(C6)C4)C5)c3)ncc(OCCCN)c21.O=C(O)C(F)(F)F` reads 100%.
As for `CC(COc1ccc2c(c1)OC(C)(C)CC2c1ccccc1)NCC(O)c1cccc(Cl)c1.Cl` (stereo not given), the Inhibition is recorded as 1%.
Same read-out and setting: the result for `CCC(C)(C)c1ccc(OCC(O)CN2CCCCC2)c(C(C)(C)CC)c1` (stereo not given) reads 14%; that for `COc1ccc2c(=NN=Cc3cccc(C)n3)cc(-c3ccccc3)[nH]c2c1`, 0%.
Same read-out and setting: the result for `N#Cc1cnc(Nc2ccc(Oc3ccccc3)cc2)nc1Nc1cccc(S(N)(=O)=O)c1` reads 74%.
The same measure, in the same setting: in the case of `C[C@H](Nc1nc(C(Oc2ccccc2)c2ccccc2)nc2[nH]ncc12)c1ccccc1` (stereo not given in full) it was 15%; in that of `Cl.Nc1c2c(nc3ccc(NC(=O)CCCCCc4ccccc4)cc13)CCCC2`, 32%.
For the compound `CCCNC(=O)C1CCN(C(c2ccc(Cl)cc2)c2ccc(Cl)cc2)CC1`, the Inhibition worked out at 7%.
On the same count and under the same terms, in the case of `O=C(Nc1ccc(C(=O)N2CCN(CCN3CCN(c4cccc(C(F)(F)F)c4)CC3)CC2)cc1)c1cc(Cl)cc(Cl)c1` it was 23%.
In turn, `Cl.N#Cc1ccc2c(c1)CN(CCC1CCC(NC(=O)c3cc4ccccc4cc3N)CC1)CC2` (stereo not given) gave an Inhibition of 5%.
The compound `Nc1cccc(CNCc2cccc(-c3cccc(-c4nc5cc(C(F)(F)F)ccc5[nH]4)c3)c2)c1.O=C(O)C(F)(F)F` had an Inhibition of 8%.
Same read-out and setting: the result for `O=C(O)C(F)(F)F.c1cc(-c2ccc(CNC3CCOCC3)cc2)cc(-c2nc3ccccc3[nH]2)c1` reads 30%.
Still for that read-out and setting: the result for `O=C(/C=C/c1ccc(Cl)c(Cl)c1)NCCCCCN1CCC(NC(=O)Nc2cc(F)cc(F)c2)CC1` reads 80%; that for `CCCC(CCC)n1ccc2c3c(N)nc(N)nc3ccc21.Cl`, 66%.
Consider `O=C(/C=C/c1ccc(Cl)c(Cl)c1)NCCCCCN1CCCN(C(=S)Nc2ccc(Cl)cc2)CC1`, for which the Inhibition came to 7%.
Same read-out and setting: the result for `COc1cc(F)c2nccc([C@@H](O)CN3CCC(NCc4ccc5c(n4)NC(=O)CS5)CC3)c2c1` reads 23%; that for `CC(=O)Nc1ccc(OCCN(Cc2ccccc2C(F)(F)F)c2ccc(C#N)c(C(F)(F)F)c2)cc1`, 8%; that for `COc1ccc2nccc(NC(=O)N3CCC(NCc4cc5ccccc5[nH]4)CC3)c2n1.O=C(O)C(=O)O`, 27%.
Still for that read-out and setting: in the case of `Cc1ccc2ncc(Cl)c(CCN3CCC(NCc4ccc5c(n4)NC(=O)CS5)CC3)c2n1.Cl` it was 13%; in that of `CCCCc1cc(NCC)nc(Nc2cccc(OC)c2)n1`, 9%; in that of `CCS(=O)(=O)c1ccc(OC)c(Nc2nccc(-c3c(-c4cccc(NC(=O)c5c(F)cccc5F)c4)nn4ncccc34)n2)c1`, 27%.
On the same count and under the same terms, in the case of `Br.NCC(=O)NC12CC3CC(CC(C3)C1)C2` it was 15%; in that of `CCC[C@@H](C(=O)NCCc1cccc(OC)c1)N1C(=O)c2c(ccc(OC)c2OC)C1C(=O)Nc1c(C)cccc1C` (stereo not given in full), 6%.

(Values after ChEMBL document CHEMBL1157539, “Thousands of chemical starting points for antimalarial lead identification” (Nature, 2010).)
